Holding throughout (assay): NCI-60 one-dose screen, 48 h (100 = growth as untreated, 0 = no growth, -100 = all killed)
Settings in all cases: 10 µM

Test [1] concerns NCI-H23 lung.
Test [2] has as its system NCI-H226 lung.
Test [3] deals with NCI-H460 lung.
Test [4] concerns A549/ATCC NSCLC.
Test [5] has as its system 786-0 renal.
The subject of test [6] is COLO 205 colon.
The test system of test [7] is DU-145 prostate.
Test [8] relates to MALME-3M melanoma.
Test [9] has as its system MDA-MB-231 breast.
In test [10] the test system is RXF 393 renal.
Test [11] relates to SF-268 CNS.
The subject of test [12] is SF-295 CNS.
The test system of test [13] is SF-539 CNS.
Test [14] concerns UACC-257 melanoma.
Test [15] has as its system M14 melanoma.
Test [16] relates to NCI-H522 lung.
Test [17] concerns K-562 leukemia.

About 83,000 compounds went through this panel and 20% of them were active in at least one assay; those are over-represented in the sample as a whole.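 Assay: single dose, 48 h. Readout: percent growth (0 = no net growth; negative = cell death). Active: <10.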 A number with no mark means an inactive call. The source made the active and inactive calls.

On to `C#C[C@]1(O)CCC2C3CCc4cc(OC5CCCC5)ccc4C3CC[C@@]21C` (stereo not given in full), for which the growth in test [1] was 76.6%; in test [2] it was 91.6%; in test [3] it was 49.8%; in test [4], 65.9%; in [5] it was 73.5%; in [6] it was 49.3%. The growth was 89% in [7]; 121% in test [8]; 50.6% in test [9]; 97.7% in [10]; 71.3% in test [11]; 77.2% in [12]. Also, the growth in test [13] is 101%; in test [14], 92.6%; in test [15], 80.2%.

Regarding `CCCCCC(=O)O[C@]1(C(C)=O)CCC2C3CCC4=CC(=O)CC[C@]4(C)C3CC[C@@]21C` (stereo not given in full), the growth in test [1] was 22.1%; in test [2] it was 52.7%; in test [3] it was 15.2%; in [4], 27.9%; in test [5] it was 40.3%; in test [6] it was 13.3%. Moreover, the growth in test [7] is 55.4%; in test [8], 62.1%; in test [9], 29.1%; in test [10], 53.2%; in [11], 43.6%; in [12], 13.1%. The growth in test [13] was 74.8%; in [14] it was 14%; in test [15], 23.8%.

Consider `O=C(Nc1ccccc1)Nc1ncnc2c1ncn2-c1ccccc1`, for which the growth in test [1] was 90.9%; in test [2] it was 59.1%; in test [3], 7.9% (active); in test [16], 74.4%; in test [4], 44.5%; in test [5], 12.1%. Moreover, the growth is 86.1% in [6]; 99.2% in test [7]; 98.7% in test [17]; 76.5% in test [8]; 68.3% in [9]; 95.4% in test [10]. The growth is 92.5% in test [11], 31% in [12], 82.8% in [13] and 81.4% in test [15].

With `Cc1cc(CC(C)CC(C)(C)C)n(O)c(=O)c1` (stereo not given) (tested in a mixture with another compound), the growth in test [1] was 14.6%; in test [2], 14.1%; in test [3] it was 3.41% (active); in test [4], 20.2%; in test [5], 29%; in test [6] it was 95.5%. The growth in test [7] was 19.5%; in [8], 8.49% (active); in [9], 38.3%; in test [10], 42.1%; in test [11] it was 14.4%; in test [12] it was 6.87% (active). Besides, the growth was 6.73% (active) in test [13], -1.79% (active) in test [14] and -35.9% (active) in [15].

Consider `CCNc1nc(C(F)(F)F)nc2c1sc(=S)n2-c1ccccc1`, for which the growth in [1] was 93.4%; in test [2], 88.5%; in test [3], 100%; in test [16] it was 70.4%; in test [4], 74.4%; in test [5], 101%. The growth in [6] is 106%; in test [7] it was 101%; in test [17], 103%; in test [8], 144%; in test [9], 85.1%; in test [10], 100%. Also, the growth is 105% in test [11], 94% in [12], 101% in [13] and 108% in test [15].

Regarding `Nc1nc(-c2cccnc2)nc2c1sc(=S)n2-c1ccccc1`, the growth is 103% in test [1]; 95.8% in [2]; 97.2% in test [3]; 83.4% in test [16]; 76.2% in test [4]; 98.7% in [5]. Further, the growth in [6] was 108%; in [7], 103%; in [17], 106%; in test [8] it was 112%; in [9], 65.2%; in [10], 100%. The growth in test [11] was 96%; in test [12], 111%; in [13], 103%; in [15], 106%.

Turning to `c1cnc2[nH]cc(-c3nc(-c4ccsc4)cs3)c2c1`, the growth in test [1] is 80.2%; in test [2] it was 74.4%; in [3] it was 109%; in test [16] it was 79.4%; in test [4], 84.7%; in test [5], 107%. Further, the growth was 117% in test [6]; 98.8% in test [7]; 109% in test [17]; 121% in test [8]; 85.6% in test [9]; 98.3% in test [10]. Also, the growth in test [11] was 79.9%; in test [12], 101%; in test [13] it was 93.7%; in test [15] it was 104%.

As to `CN1CCc2c(sc3nc4n(-c5ccc(Cl)cc5)c(=O)[nH]n4c(=O)c23)C1`, the growth is 97.4% in test [1]; 94.7% in [2]; 77.9% in [16]; 74.7% in [4]; 84.8% in [5]; 108% in test [6]. Besides, the growth is 103% in test [7]; 107% in test [17]; 98.5% in test [8]; 120% in test [9]; 118% in test [10]; 106% in test [11]. Besides, the results for the growth in test [12], in [13] and in test [15] were 104%, 99.8% and 99.3%, respectively.

For `COc1ccc(-c2cc(-c3cc(OC)ccc3OC)nc(N)c2C#N)cc1`, the growth in test [1] was 68.8%; in test [2], 63.7%; in [3], 52.5%; in [16], 23.6%; in test [4], 62.6%; in test [5], 66.2%. Moreover, the growth in [6] was 57.1%; in [7] it was 96.2%; in test [17], 89.5%; in [8] it was 36.9%; in test [9], 56.3%; in test [10], 70.5%. Besides, the growth in test [11] was 40.1%; in test [12], 64.7%; in test [13] it was 57.8%; in test [15], 79.8%.

Regarding `O=C(CCCNC(=O)c1nc(-c2ccccc2)n(-c2ccccc2)n1)NO`, the growth in [1] is 101%; in test [2], 85.6%; in test [16] it was 75.4%; in test [4], 71.7%; in test [5], 92.3%; in [6] it was 109%. In addition, the growth in [7] is 108%; in [17] it was 106%; in [8] it was 99.4%; in test [9], 103%; in test [10] it was 103%; in test [11], 105%. Further, the growth in test [12] was 105%; in [13] it was 107%; in test [15], 98%.

For the origin of these results see PubChem BioAssay (NCI).
